Test results reported in PubChem BioAssay (Tox21).
Records with an inconclusive call do not appear. Activity calls are given as the source filed them. Unless noted, calls follow the shape of the dose curve; as a rule, active = well fitted curve in the direction sought with a large enough effect in the repeat runs; inconclusive = weak or mixed curves; inactive = no such curve, though single readings can be large; an effect the other way counts as inactive or inconclusive.

Columns and labels:
[1] = molecular target: Aryl hydrocarbon receptor (Homo sapiens) (UniProt P35869); test: qHTS assay to identify small molecule that activate the aryl hydrocarbon receptor (AhR) signaling pathway (AID 743085); also: nearly all actives have a fitted effect of over 15% in size; also: potency is read from the fitted curve at half-maximal effect;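 as to activation: HG2L7.5c1 human HepG2 liver cells with stably integrated DRE-driven firefly reporter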
Outline: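 Reporter assay in engineered HepG2 line HG2L7.5c1, whose plasmid carries twenty dioxin responsive elements upstream of firefly luciferase. Treatment lasted 24 h at 37C; ONE-Glo luminescence gauged induction.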

[2] = qHTS assay to identify small molecule antagonists of the retinoic acid receptor (RAR) signaling pathway (AID 1159552; also: nearly all actives have a fitted effect of over 50% in size; also: potency is read from the fitted curve at half-maximal effect)
Outline: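 Overnight-plated C3RL4 reporter cells get compound, then retinol to 1 uM final; plates sit 6 hr at 37 C, 5% CO2. A luciferase reagent is added and light output recorded after 30 min at room temperature.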

[3] = Caspase-3/7 induction in HepG2 cells by small molecules, qHTS assay (AID 1346978); also: nearly all actives have a fitted effect of over 15% in size; also: potency is read from the fitted curve at half-maximal effect
Outline: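 Wild-type HepG2 cells, 2,000/well, settled 5 hr at 37 C and 5% CO2, then compound-treated for 17 hr; caspase-3/7 activity read by luminescent Caspase-Glo 3/7 after 30 min at room temperature.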

[4] = molecular target: Acetylcholinesterase (Homo sapiens) (UniProt P22303); test: Acetylcholinesterase (AChE) small molecule antagonists: colormetric cell-based qHTS assay (AID 1347395; calls by dose curve; also: nearly all actives have a fitted effect of over 30% in size)
Outline: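 Quantitative HTS in attached SH-SY5Y cells: 30 min compound exposure, then 90 min with acetylthiocholine and DTNB at 37 C; colour from thiocholine reports AChE activity.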

[5] = molecular target: Acetylcholinesterase (Homo sapiens) (UniProt P22303); test: Acetylcholinesterase (AChE) small molecule antagonists: enzyme-based qHTS assay (AID 1347397; calls by dose curve; also: nearly all actives have a fitted effect of over 55% in size); settings: Potency: AChE enzyme activity inhibition; outcome: AChE enzyme activity inhibition
Outline: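 Recombinant human AChE (50 mU/mL) preincubated with compound 30 min at room temperature; acetylthiocholine plus DTNB then added, and thiocholine formation read colorimetrically after 10 min at room temperature. DMSO served as vehicle control.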

[6] = molecular target: Acetylcholinesterase (Homo sapiens) (UniProt P22303); test: Acetylcholinesterase (AChE) small molecule antagonists: fluorescence cell-based qHTS assay (AID 1347398; calls by dose curve; also: nearly all actives have a fitted effect of over 50% in size); settings: Potency: AChE activity; outcome: AChE activity
Outline: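 SH-SY5Y cells (2000/well), attached overnight, incubated with compound 30 min at 37 C. Acetylthiocholine plus Thiolite Green then added for 40 min at room temperature. Thiocholine fluorescence (Ex/Em 490/520 nm) reports cellular AChE activity.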

[7] = molecular target: Acetylcholinesterase (Homo sapiens) (UniProt P22303); test: Acetylcholinesterase (AChE) small molecule antagonists: enzyme-based qHTS assay with human liver microsomes (AID 1347399; calls by dose curve; also: nearly all actives have a fitted effect of over 60% in size); settings: Potency: qHTS inhibition; outcome: qHTS inhibition
Outline: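 Recombinant human AChE (50 mU/mL in the enzyme mix) and human liver microsomes (0.25 mg/mL final) were preincubated with compound and NADPH (0.25 mg/mL final) for 30 min at 37 C. Acetylthiocholine/DTNB was then added; thiocholine was read colorimetrically after 10 min at room temperature.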

Aromatase (Homo sapiens) = Aromatase (Homo sapiens) (UniProt P11511); test: qHTS assay to identify aromatase inhibitors (AID 743083); also: nearly all actives have a fitted effect of over 55% in size; also: potency is read from the fitted curve at half-maximal effect
[8] = qHTS assay to identify small molecule agonists of H2AX (AID 1224845; active = well fitted activation curve with a large enough effect in the signal ratio in the repeat runs, not every such curve was filed as active; the % refers to the signal ratio)
Outline: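 Wild-type CHO-K1 cells, plated overnight, exposed 3hr at 37C to 15 concentrations (0.76% DMSO final). Lysed, then HTRF anti-pH2AX (S139) cryptate and anti-H2AX-d2 antibodies, 24 hr room temperature; 665/620 nm emission read.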

[9] = qHTS assay to identify small molecule antagonists of the estrogen related receptor (ERR) signaling pathway (AID 1224819; also: nearly all actives have a fitted effect of over 50% in size; also: potency is read from the fitted curve at half-maximal effect)
Outline: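 Luminescence readout (One-Glo, 30 min, RT) of ERR cell line after 18 h compound exposure at 37 C; cells seeded 2,000/well, pre-incubated 6 h, compounds pinned from DMSO stocks.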

[10] = qHTS assay to identify small molecule agonists of the estrogen related receptor (ERR) signaling pathway (AID 1224820)
Outline: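 ERR reporter cell line (from NTP), 2,000 cells/well, incubated 6 h before compound addition, then 18 h at 37 C. Luminescence measured 30 min after One-Glo reagent at room temperature.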

[11] = system: estrogen-related receptor alpha (ERRalpha) with PGC-1alpha coactivator, human; test: qHTS assay to identify small molecule antagonists of the estrogen related receptor signaling pathway with the pleiotropic PPARgamma coactivator (PGC) (AID 1224821; calls by dose curve; also: nearly all actives have a fitted effect of over 50% in size; also: potency is read from the fitted curve at half-maximal effect)
Outline: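 PGC/ERR reporter cell line, plated 6 h before compound addition, then exposed 18 h at 37 °C. Luciferase activity read by luminescence 30 min after One-Glo addition; decrease indicates antagonism.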

[12] = qHTS assay to identify small molecule antagonists of the estrogen related receptor signaling pathway with the pleiotropic PPARgamma coactivator (PGC) cell viability counter screen (AID 1224822;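 also: viability read after 17.5 h compound exposure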)
Outline: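 PGC/ERR cells were plated at 2,000 per well and allowed 6 h to settle before compound addition. Following 17.5 h at 37 C, CellTiter-Fluor reagent was added and fluorescence was read 30 min later.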

[13] = qHTS assay to identify small molecule agonists of the estrogen related receptor (ERR) signaling pathway from Tox21 library (AID 1224849; calls by dose curve; also: nearly all actives have a fitted effect of over 15% in size); settings: ERR reporter cell line, ONE-Glo luciferase, 18 h; at 92.4 µM (top of the series) unless noted
Outline: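 Screening used an NTP-provided ERR luciferase cell line. Compounds in DMSO were added 6 h after seeding and left 18 h at 37 C before a 30 min ONE-Glo step and luminescence reading.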

[14] = A CellTox Green Cytotoxicity Assay to monitor cytotoxicity in HepG2 cells - 0 hour (AID 1224882); also: nearly all actives have a fitted effect of over 35% in size
Outline: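 Using 1536-well format, dye-containing HepG2 suspension was seeded, allowed 5 h at 37 C/5% CO2, dosed by pintool with compounds, positive and negative controls, and imaged for fluorescence across 40 h.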

[15] = qHTS assay to identify small molecule HDAC inhibitors (AID 1259364);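 also: wild-type HCT-116 cells with endogenous class I/II HDAC activity; top concentration of the series differs between compounds; nearly all actives have a fitted effect of over 45% in size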
Outline: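 Read-out: luminescence of HDAC-Glo I/II reagent, 30 min RT, reflecting class I/II deacetylase activity in whole HCT-116 cells pre-exposed 2 h to DMSO-dissolved compounds.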

[16] = qHTS assay to identify small molecule agonists of the sonic hedgehog signaling (Shh) pathway (AID 1259368; calls by dose curve;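 also: NIH/3T3-derived 3T3Gli1-Luc cells carrying a stable Gli1-driven firefly luciferase reporter; nearly all actives have a fitted effect of over 15% in size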)
Outline: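 A Gli1 transcriptional response element controlled firefly luciferase in 3T3Gli1-Luc cells. Compounds and a positive control were added 4 hr after plating, and cells were incubated a further 24 hr at 37 C before luminescence detection.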

[17] = Caspase-3/7 induction in CHO-K1 cells by small molecules, qHTS assay (AID 1346980); also: nearly all actives have a fitted effect of over 15% in size
Outline: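 Wild-type CHO-K1 cells exposed to compounds for 17hr at 37 C, 5% CO2. Caspase-3/7 activity then measured by Caspase-Glo 3/7 luminescence after 30min at room temperature.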

[18] = qHTS assay to identify small molecule antagonists of the estrogen related receptor (ERR) signaling pathway - cell viability counter screen (AID 1224818); also: potency is read from the fitted curve at half-maximal effect;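 also: viability measured after 17.5 h of compound exposure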
Outline: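 After a 6 h pre-incubation, ERR cells were dosed by pin tool with compounds, positive/negative controls or DMSO alone. Following 17.5 h at 37 C and 30 min with CellTiter-Fluor, fluorescence was recorded.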

[19] = qHTS assay to identify small molecule agonists of the estrogen related receptor signaling pathway with the pleiotropic PPARgamma coactivator (PGC) (AID 1224823)
Outline: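 PGC/ERR reporter cells seeded 6 h, then exposed to compounds (23 nL in DMSO) for 18 h at 37 C. One-Glo luciferase luminescence read after 30 min at room temperature.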
% is scaled to controls: 0 for no effect and ±100 for the full control effect.

Sequence of Aromatase (Homo sapiens) (P11511 whole entry, looked up): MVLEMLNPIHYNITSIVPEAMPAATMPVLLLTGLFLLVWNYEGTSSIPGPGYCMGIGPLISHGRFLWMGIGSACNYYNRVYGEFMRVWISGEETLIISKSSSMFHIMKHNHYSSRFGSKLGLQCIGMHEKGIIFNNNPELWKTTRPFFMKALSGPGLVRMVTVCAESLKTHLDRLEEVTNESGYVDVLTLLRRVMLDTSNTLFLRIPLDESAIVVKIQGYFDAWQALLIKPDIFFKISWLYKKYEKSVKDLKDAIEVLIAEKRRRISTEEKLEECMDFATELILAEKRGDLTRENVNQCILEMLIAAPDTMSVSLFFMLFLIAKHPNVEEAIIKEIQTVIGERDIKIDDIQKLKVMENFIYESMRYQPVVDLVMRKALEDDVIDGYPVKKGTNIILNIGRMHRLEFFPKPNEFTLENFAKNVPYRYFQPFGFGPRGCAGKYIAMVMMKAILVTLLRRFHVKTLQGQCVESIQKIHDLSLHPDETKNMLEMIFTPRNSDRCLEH
Sequence of Acetylcholinesterase (Homo sapiens) (P22303 whole entry, looked up): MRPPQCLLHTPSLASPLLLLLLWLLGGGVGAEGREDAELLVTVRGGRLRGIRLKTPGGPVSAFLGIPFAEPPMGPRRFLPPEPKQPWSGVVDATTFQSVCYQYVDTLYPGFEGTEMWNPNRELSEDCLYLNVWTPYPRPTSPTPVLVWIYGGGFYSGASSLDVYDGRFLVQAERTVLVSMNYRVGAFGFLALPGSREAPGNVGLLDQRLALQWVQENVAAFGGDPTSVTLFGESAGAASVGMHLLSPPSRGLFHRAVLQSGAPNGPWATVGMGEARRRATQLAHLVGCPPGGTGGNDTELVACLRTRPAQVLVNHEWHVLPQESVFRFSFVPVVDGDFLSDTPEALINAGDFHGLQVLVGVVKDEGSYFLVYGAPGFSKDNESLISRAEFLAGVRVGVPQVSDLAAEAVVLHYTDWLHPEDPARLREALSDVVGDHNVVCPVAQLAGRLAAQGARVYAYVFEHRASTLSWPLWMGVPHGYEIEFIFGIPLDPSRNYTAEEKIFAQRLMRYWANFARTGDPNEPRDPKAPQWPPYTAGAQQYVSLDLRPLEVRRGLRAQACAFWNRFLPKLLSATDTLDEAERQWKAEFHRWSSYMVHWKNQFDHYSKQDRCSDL
Sequence of Aryl hydrocarbon receptor (Homo sapiens) (P35869 whole entry, looked up): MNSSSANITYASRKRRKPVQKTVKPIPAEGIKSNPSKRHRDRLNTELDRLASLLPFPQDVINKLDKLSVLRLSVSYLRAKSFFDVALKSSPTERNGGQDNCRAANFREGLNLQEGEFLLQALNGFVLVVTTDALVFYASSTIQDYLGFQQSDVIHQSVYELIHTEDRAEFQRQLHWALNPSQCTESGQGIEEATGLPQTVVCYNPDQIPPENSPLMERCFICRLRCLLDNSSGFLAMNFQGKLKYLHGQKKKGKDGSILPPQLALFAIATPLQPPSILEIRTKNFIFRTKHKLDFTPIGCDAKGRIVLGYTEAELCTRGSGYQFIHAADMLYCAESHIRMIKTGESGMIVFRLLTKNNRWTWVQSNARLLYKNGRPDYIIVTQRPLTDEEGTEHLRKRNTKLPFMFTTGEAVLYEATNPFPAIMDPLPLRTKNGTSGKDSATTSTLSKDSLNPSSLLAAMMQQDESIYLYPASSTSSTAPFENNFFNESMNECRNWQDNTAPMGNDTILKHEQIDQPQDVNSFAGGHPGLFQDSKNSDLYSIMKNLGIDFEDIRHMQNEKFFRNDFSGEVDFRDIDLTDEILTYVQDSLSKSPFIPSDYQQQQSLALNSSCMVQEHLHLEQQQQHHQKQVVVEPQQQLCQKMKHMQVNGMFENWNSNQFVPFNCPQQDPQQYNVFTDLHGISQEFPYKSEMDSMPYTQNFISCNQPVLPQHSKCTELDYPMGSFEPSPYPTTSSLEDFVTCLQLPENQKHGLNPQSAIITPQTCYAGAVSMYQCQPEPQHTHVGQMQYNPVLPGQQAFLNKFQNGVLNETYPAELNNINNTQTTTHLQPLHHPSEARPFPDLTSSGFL

Oc1cc(Cl)cc(Cl)c1Cl
active: Potency [1] 24.9 µM | Potency [2] 62.6 µM
inactive: Potency [3] | Potency [4] | Potency [5] | Potency [6] | Potency [7]

Cc1ccc(N)c([N+](=O)[O-])c1
inactive: Potency (Aromatase (Homo sapiens)) | Potency [1] | Potency [2] | Potency [4] | Potency [5] | Potency [6] | Potency [7]

COc1ccc(CCN2CCC(Nc3nc4ccccc4n3Cc3ccc(F)cc3)CC2)cc1
active: Potency (Aromatase (Homo sapiens)) 21.1 µM | Potency [2] 1.25 µM | Potency [3] 26.6 µM

Brc1ccc(Br)c(Br)c1
inactive: Potency (Aromatase (Homo sapiens)) | Potency [1] | Potency [2] | Potency [8] | Potency [3] | Potency [4] | Potency [5] | Potency [6] | Potency [7]

C=CC(=O)OCCCC
inactive: Potency (Aromatase (Homo sapiens)) | Potency [4] | Potency [5] | Potency [6] | Potency [7]

CO/C=C(/C(=O)OC)c1ccccc1Oc1cc(Oc2ccccc2C#N)ncn1
inactive: Potency [10] | Potency [12] | activity change, positive = activation [13] -64.5% | Potency [14] | outcome [15] | outcome [16] | Potency [3] | outcome [17] | Potency [4] | Potency [5] | Potency [6] | Potency [7]
active: Potency (Aromatase (Homo sapiens)) 41.1 µM | Potency [9] 4.86 µM | Potency [11] 8.31 µM

C=CCOC(=O)c1ccccc1C(=O)OCC=C
inactive: Potency (Aromatase (Homo sapiens)) | Potency [1] | Potency [2] | Potency [8] | Potency [4] | Potency [5] | Potency [6] | Potency [7]

Cc1ccccc1N=O
inactive: Potency [2] | Potency [3] | Potency [4] | Potency [5] | Potency [6] | Potency [7]

CC(CCl)OP(=O)(OC(C)CCl)OC(C)CCl (configuration not stated)
inactive: Potency (Aromatase (Homo sapiens)) | Potency [1] | Potency [2] | activity change, positive = activation [13] -19.5% | Potency [4] | Potency [5] | Potency [6] | Potency [7]

OCC(CBr)(CBr)CBr
inactive: Potency (Aromatase (Homo sapiens)) | Potency [2] | Potency [8] | Potency [3] | Potency [4] | Potency [5] | Potency [6] | Potency [7]

COc1cc(C(O)CN)ccc1O (configuration not stated)
inactive: Potency [18] | Potency [9] | Potency [10] | Potency [11] | Potency [12] | Potency [19]

C=CCN1CCC23c4c5ccc(O)c4O[C@H]2C(=O)CC[C@@]3(O)C1C5 (some centres not stated)
inactive: Potency [18] | Potency [9] | Potency [10] | Potency [11] | Potency [12] | Potency [19]

CCCN1CC[C@@H]2c3cc(O)ccc3CC[C@@H]21
inactive: Potency [18] | Potency [9] | Potency [10] | Potency [11] | Potency [12] | Potency [19]

CCCC[N+]1(C)C2CC(OC(=O)[C@H](CO)c3ccccc3)CC1C1OC12 (some centres not stated)
inactive: Potency [18]

CC(=O)NCCc1c[nH]c2ccccc12
inactive: Potency [18] | Potency [9] | Potency [10] | Potency [11]

CC(C)Oc1cccnc1N(C)C1CCN(Cc2ccccc2)CC1
inactive: Potency [18] | Potency [9] | Potency [10] | Potency [11] | Potency [12]

COC(=O)[C@@H](N)CCCN=C(N)N[N+](=O)[O-]
inactive: Potency [18]

CC(N)[C@H](O)c1ccc(O)c(O)c1 (some centres not stated)
inactive: Potency [18] | Potency [9] | Potency [10] | Potency [11] | Potency [12] | Potency [19]

CCOC(=O)c1ncn2c1[C@@H]1CCCN1C(=O)c1cc(OC)ccc1-2
inactive: Potency [18] | Potency [9] | Potency [10] | Potency [11] | Potency [12] | Potency [19]

NC(=O)c1cc(N2CC2)c([N+](=O)[O-])cc1[N+](=O)[O-]
inactive: Potency [18] | Potency [9] | Potency [10] | Potency [11] | Potency [12] | Potency [19]

COc1ccc2c(c1O)-c1cccc3c1[C@@H](C2)N(C)CC3
inactive: Potency [18] | Potency [9] | Potency [10] | Potency [11] | Potency [12] | Potency [19]

NCCCP(=O)(O)O
inactive: Potency [18] | Potency [9] | Potency [10] | Potency [11] | Potency [12] | Potency [19]

C[N+]1(C)CCc2cc3c(cc2[C@H]1[C@@H]1OC(=O)c2c1ccc1c2OCO1)OCO3
inactive: Potency [18] | Potency [9] | Potency [10] | Potency [11] | Potency [12] | Potency [19]

CCCn1c(=O)c2[nH]c(C3CCCC3)nc2n(CCCOC(=O)c2ccc(S(=O)(=O)F)cc2)c1=O
inactive: Potency [18] | Potency [9] | Potency [10] | Potency [11] | Potency [12] | Potency [19]

CS(=N)(=O)CC[C@H](N)C(=O)O (some centres not stated)
inactive: Potency [18] | Potency [9] | Potency [10] | Potency [11] | Potency [12]

CN(N=O)c1ccc(O)c(O)c1
inactive: Potency [18] | Potency [9] | Potency [10] | Potency [11] | Potency [12] | Potency [19]

NC(N)=NOCC[C@H](N)C(=O)O
inactive: Potency [18] | Potency [9] | Potency [10] | Potency [11] | Potency [12] | Potency [19]

COc1ccc(CNC(=O)/C=C/c2ccc3[nH]cc(CCN(C)C)c3c2)cc1
inactive: Potency [18] | Potency [9] | Potency [10] | Potency [11] | Potency [12]

C[C@@H]1O[C@H](C[N+](C)(C)C)C[C@H]1O
inactive: Potency [18] | Potency [9] | Potency [10] | Potency [11] | Potency [12]

NCC(CP(=O)(O)O)c1ccc(Cl)cc1 (configuration not stated)
inactive: Potency [18] | Potency [9] | Potency [10] | Potency [11] | Potency [12] | Potency [19]

C[C@H]1C2Cc3ccc(O)cc3[C@@]1(C)CCN2CC1CC1
inactive: Potency [18] | Potency [9] | Potency [10] | Potency [11] | Potency [12]

O=C1CC[C@@]2(O)C3Cc4ccc(O)c5c4C2(CCN3CC2CC2)[C@H]1O5 (some centres not stated)
inactive: Potency [18]

C=CCN1C[C@@H](C)N([C@H](c2ccc(C(=O)N(CC)CC)cc2)c2cccc(OC)c2)C[C@@H]1C
active: Potency [9] 26.6 µM
inactive: Potency [18] | Potency [10] | Potency [11] | Potency [12] | Potency [19]

NC(CCCCCP(=O)(O)O)C(=O)O (configuration not stated)
inactive: Potency [18] | Potency [9] | Potency [10] | Potency [11] | Potency [12] | Potency [19]

C[N+]1(C)CCC(OC(=O)C(c2ccccc2)c2ccccc2)CC1
inactive: Potency [18] | Potency [9] | Potency [10] | Potency [11] | Potency [12]

O=C1/C(=C/c2ccccc2)C[C@@]2(O)[C@H]3Cc4ccc(O)c5c4[C@@]2(CCN3CC2CC2)[C@H]1O5
inactive: Potency [10]
active: Potency [18] 8.74 µM | Potency [9] 2.37 µM | Potency [11] 2.2 µM
